# According to PubChem BioAssay AID2669 (National Center for Advancing Translational Sciences (NCATS), 2010):
# Values joined by “and” are separate entries in the source; they are usually repeats but may differ in a detail not shown here. Equal entries are not always repeated. Records with an inconclusive call do not appear. Active and inactive are the calls of the source. The call rests on the fitted dose curve; in most records, active means well fitted inhibition curve with a large enough effect; inconclusive means small, poorly fitted or top-dose-only effect, or effect the other way; inactive means flat fitted curve, though single readings scatter.
# Test: qHTS Assay Multiplex Screening to Identify Dual Action Probes in a Cell Model of Huntington: Cytoprotection (Protease relase)
# Settings: PC12 HttQ103 cells, Cytotox-Glo protease release, 40 h; series mostly up to 46.1 µM; activity change, negative = inhibition: at the top concentration
# In short: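 Inducible PC12 line expressing HTT exon 1 (Q103)-GFP, induced with 100 nM tebufenozide (final) and treated with compounds. Cytoprotection read as released protease activity by Cytotox-Glo luminescence.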
Structure (SMILES),Potency,"activity change, negative = inhibition"
COc1ccccc1-c1nnc(Sc2nc([N+](=O)[O-])nn2C)o1,12.6 µM (active),–
Cn1nnnc1Sc1ncnc2scc(-c3ccccc3C#N)c12,15.8 µM (active),–
Cn1nnnc1Sc1ncnc2scc(-c3ccccc3Br)c12,14.1 µM (active),–
CCOC(=O)c1sc2nc(N3CCOCC3)c3c(c2c1N)CC(C)(C)N(C)C3,–,10% (inactive)
CCOC(=O)c1sc2nc(N3CCOCC3)c3c(c2c1N)CCN(C)C3,–,8.6% (inactive)
Cn1nnnc1Sc1ncnc2scc(-c3ccc([N+](=O)[O-])cc3)c12,8.91 µM (active),–
NC(=O)c1sc2nc3c(c(-c4cccs4)c2c1N)CCCCC3,–,-6.49% (inactive)
COc1ccccc1-n1nnnc1S(=O)(=O)Cc1ccc(Cl)cc1,14.1 µM (active),–
Cc1cccc(-c2csc3ncnc(Sc4nnnn4C)c23)c1,14.1 µM (active),–
CC(=O)Nc1ccc(S(=O)(=O)N2CCSC2c2ccccc2)cc1 (stereo not drawn),–,0.578% (inactive)
O=C(O)c1cc(=O)c2ccc(Cl)cc2[nH]1,–,-5.11% (inactive)
O=C1Cc2c([nH]c3ccc(Br)cc23)-c2ccccc2N1,2.24 µM (active) and 3.55 µM (active),–
Cn1nnnc1Sc1ncnc2scc(-c3ccc(C(F)(F)F)cc3)c12,12.6 µM (active),–
CN1C(=O)NC(NC(=O)c2cccs2)(C(F)(F)F)C1=O (stereo not drawn),–,-6.9% (inactive)
COc1ccc(C)cc1NC(=O)C(Sc1nnnn1C)c1ccccc1 (stereo not drawn),–,-4.35% (inactive)
c1csc(-c2cn3c(n2)SCC3)c1,–,-24.7% (inactive)
N#CCSc1nc2ccc(N3CCCCC3)cc2c(=O)n1Cc1ccccc1,22.4 µM (active),–
N#Cc1c(C(F)(F)F)cc(-c2ccc(Cl)cc2)[nH]c1=O,4.47 µM (active),–
